Screening data (PubChem BioAssay)
PAFAH2 FP inh – PAFAH2 enzyme inhibitors, primary screen, biochemical, fluorescence polarization, human. actives 0.99% (n = 340,000). recombinant PAFAH2, FP-rhodamine activity probe. inhibition, % at 3.39 µM. AID 492956, 2010;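 active means inhibition above the mean over all tested compounds plus 3 SD, cut at about 30% in these data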;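 further: inhibitors block probe labeling of enzyme so polarization drops; 0% = enzyme with DMSO and 100% = wells lacking PAFAH2 protein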
PAFAH1B3 inh – PAFAH1B3 enzyme inhibitors, primary screen, biochemical, fluorescence polarization, human; Platelet-activating factor acetylhydrolase IB subunit alpha1 (Homo sapiens), Q15102; recombinant PAFAH1B3, FP-rhodamine probe; inhibition, % at 3.39 µM; actives 0.28% (n = 340,000); AID 492972, 2010;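 active means inhibition above the screen-wide average of all tested compounds plus 3 SD, cut at about 25% in these data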;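 further: 0% = enzyme with DMSO only and 100% = wells lacking PAFAH1B3 protein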
Target sequence (Q15102 whole entry, looked up): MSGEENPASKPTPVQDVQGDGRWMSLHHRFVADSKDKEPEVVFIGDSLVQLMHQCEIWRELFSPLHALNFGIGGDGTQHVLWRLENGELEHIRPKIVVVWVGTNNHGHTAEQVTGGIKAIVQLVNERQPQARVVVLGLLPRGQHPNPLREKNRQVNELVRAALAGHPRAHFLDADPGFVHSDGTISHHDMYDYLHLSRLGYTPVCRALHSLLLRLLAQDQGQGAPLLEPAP
E coli Lon inh – inhibitors of E. coli Lon protease, primary screen, biochemical, fluorescence polarization; purified E. coli Lon protease; P0A9M0; actives 0.42% (n = 360,000); inhibition, % at 7.94 µM; AID 602123, 2011; in the data active means inhibition above about 13%, passing the limit was not always enough;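 further: 0% = enzyme with probe and DMSO and 100% = no enzyme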
PAFAH1B2 FP inh – PAFAH1B2 enzyme inhibitors, primary screen, biochemical, fluorescence polarization, human; actives 1.2% (n = 340,000); recombinant PAFAH1B2, FP-rhodamine activity probe; inhibition, % at 3.39 µM; AID 492953, 2010; Platelet-activating factor acetylhydrolase IB subunit alpha2 (Homo sapiens), P68402;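 active means inhibition above the mean of all tested compounds plus 3 SD, cut at about 24% in these data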;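 further: 0% = enzyme with DMSO and 100% = wells lacking PAFAH1B2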
Target sequence (P68402 whole entry, looked up): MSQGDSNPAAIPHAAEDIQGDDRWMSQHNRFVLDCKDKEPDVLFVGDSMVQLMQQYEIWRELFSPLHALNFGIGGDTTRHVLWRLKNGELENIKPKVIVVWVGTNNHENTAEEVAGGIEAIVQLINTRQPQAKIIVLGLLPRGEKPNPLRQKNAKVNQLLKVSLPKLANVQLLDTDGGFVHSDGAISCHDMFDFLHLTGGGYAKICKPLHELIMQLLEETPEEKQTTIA
pPAFAH inh – pPAFAH enzyme inhibitors, primary screen, biochemical, fluorescence polarization, human. recombinant pPAFAH, FP-rhodamine probe fluorescence polarization. inhibition, % at 3.39 µM. actives 1.5% (n = 330,000);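 active means inhibition above the mean inhibition across the screen plus 3 SD, cut at about 25% in these data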;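 further: inhibitors block binding of the rhodamine activity-based probe so polarization drops; 0% = enzyme with DMSO and 100% = wells lacking pPAFAH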
Rin1 Abl inh – inhibitors of Rin1-Abl protein binding, primary screen, biochemical, TR-FRET. Tyrosine-protein kinase ABL1 (Homo sapiens) + Ras and Rab interactor 1 (Homo sapiens), …. inhibition, % at 7.35 µM. actives 0.4% (n = 360,000). AID 588664, 2011; in the data active means inhibition above about 5%, passing the limit was not always enough
Rin1-Abl confirm – Rin1-Abl binding inhibitor retest, confirmation, biochemical, TR-FRET; actives 49% (n = 1,300); shares compounds with Rin1 Abl inh; inhibition, % at 7.35 µM; purified proteins
GFP quench – GFP fluorescence inhibitors and quenchers, artefact control for Rin1-Abl interaction inhibitor project, biochemical; shares compounds with Rin1 Abl inh; inhibitors/quenchers counterscreen; inhibition, % at 6.75 µM; actives 8.5% (n = 1,300); AID 602125, 2011;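 further: ABL1-eGFP fusion protein alone without its partner RIN1-SBP; 0% = protein with vehicle and 100% = wells lacking protein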
GFP quench DR – GFP fluorescence inhibitors and quenchers, dose response, artefact control for Rin1-Abl interaction inhibitor project, biochemical. 230 tested, under 10 active. GFP fluorescence interference/quenching counterscreen. IC50, µM. shares compounds with Rin1 Abl inh. AID 602182, 2012; call rule not given here;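 further: ABL1-eGFP fusion protein alone without its RIN1 binding partner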
* = called active by the depositor; · = not tested or not shown. Compounds with a hit are over-represented: about 3.1% of the library has one in this group of screens. Unless noted, no stated cut-off is given here; in the data, active means inhibition above about 6.5%; inactive means the rest.

SMILES	PAFAH2 FP inh	PAFAH1B3 inh	E coli Lon inh	PAFAH1B2 FP inh	pPAFAH inh	Rin1 Abl inh	Rin1-Abl confirm	GFP quench	others
Cc1ccc2c(=O)n3c(nc2c1)C(Cc1ccc(O)cc1)NC(=O)c1cc2ccccc2cc1-3 (configuration not stated)	·	·	-10	·	·	2	·	·
CC(=O)Nc1c(Cl)c(Cl)c2c(c1Cl)C(=O)c1cc(Cl)ccc1-2	9	7	0	9	·	2	·	·
Cc1ccc(NC(=O)Cn2nc(C(F)(F)F)c3c2CCC3)cc1	-1	4	3	3	0	5.0*	1	-3
COC(=O)C1=C(C)NC(=O)CC1c1ccccc1 (configuration not stated)	-4	-3	-1	2	-4	2	·	·
O=C(CC[C@H]1O[C@@H](n2ccc(=O)[nH]c2=O)[C@H](O)[C@@H]1O)N[C@@H](Cc1ccccc1)C(=O)NCC1CCCO1 (some centres not stated)	·	·	-15	·	·	10	·	·
O=C(CCN1C(=O)CSc2ccccc21)Nc1ccc(OC(F)(F)F)cc1	-2	2	-8	3	2	1	·	·
C[C@H](CO)N1C[C@H](C)[C@@H](CN(C)Cc2ccc(Cl)c(Cl)c2)Oc2c(NC(=O)c3ccncc3)cccc2C1=O	2	6	3	1	4	13*	8.7*	1
CCN1CCN(C(=O)C(NS(=O)(=O)c2ccc3nc(C)sc3c2)C(C)C)CC1 (configuration not stated)	2	6	-8	-3	7	8.1*	1	0
COc1ccc(-c2csc(Nc3ccc(S(N)(=O)=O)cc3)n2)cc1	1	6	-14	0	15	-5	·	·
Cc1ccc2nc(C(C)(C)C)c(Cc3ccccc3C(F)(F)F)n2c1	·	·	0	·	·	1	·	·
CC[C@]12c3[nH]c4ccc(OC)cc4c3CCN1C(=O)C(CC(=O)NCC13CC4CC(CC(C4)C1)C3)C[C@@H]2C(=O)N1CCN(C(=O)c2ccco2)CC1 (some centres not stated)	3	5	-3	1	8	54*	59*	2	GFP quench DR=>68
O=C(CCSc1nnc(-c2ccc(O)cc2)o1)N1CCOCC1	8	1	1	4	1	15*	16*	-1
CN(CCc1ccccc1)C(=O)c1ccc(NC(=O)Cc2ccc(NC(=O)C3CCN(C(=O)C4CCCCC4)CC3)cc2)cc1	-2	11	2	5	·	31*	30*	1	GFP quench DR=>68
Cc1cccc(OCc2nnc3n2CCCCC3)c1	1	6	-2	-2	0	8.0*	-2	-2
Cc1ccc(C)c(OCCCNC2CCCC2)c1C	-1	7	-6	-1	0	13*	1	-1
CCSCCOC(=O)C1=C(C)NC2=C(C(=O)CCC2)C1c1coc2ccccc2c1=O (configuration not stated)	14	10	2	3	2	20*	30*	0	GFP quench DR=>68
C[C@H](CO)N1C[C@H](C)[C@@H](CN(C)Cc2ccc(-c3ccccc3)cc2)Oc2c(NS(=O)(=O)c3ccccc3)cccc2C1=O	10	-1	-5	4	19	14*	9.6*	0
CCCCn1c(N)c(N(CC(C)C)C(=O)c2ccco2)c(=O)[nH]c1=O	2	5	-2	5	-2	2	·	·
C[C@H](NS(=O)(=O)c1ccc(F)cc1)C(=O)OCC(=O)c1c(N)n(C)c(=O)n(C)c1=O	10	9	-11	3	-1	3	·	·
Cc1ccc(-c2cc(-c3ccccc3)c3c(N)c(S(C)(=O)=O)sc3n2)cc1	-5	-4	3	-1	20	-3	·	·
CN(C)c1ncnc2c1ncn2[C@H]1CN(Cc2ccc(-c3ccccc3)cc2)C[C@@H](CO)O1	·	·	-4	·	·	20*	15*	-2
C[C@H](CO)N1C[C@H](C)[C@@H](CN(C)Cc2ccc(-c3ccccc3)cc2)Oc2c(NS(=O)(=O)c3cn(C)cn3)cccc2C1=O	-5	-1	-8	1	9	36*	29*	-2
COc1ccc(-c2ccnc3c(C(=O)O)cnn23)cc1	5	9	2	6	2	9.6*	-3	-2
COc1cc(F)ccc1-c1cc(C(=O)NCc2cc(C(F)(F)F)cc(C(F)(F)F)c2)[nH]n1	·	·	4	·	·	3	·	·
Cc1ccc(NS(=O)(=O)c2cc(OCC(N)=O)c(C)cc2Cl)cc1C	-1	2	2	5	6	12*	-1	-1
O=C(COc1cccnc1[N+](=O)[O-])Nc1c(Cl)cccc1Cl	-2	-3	6	3	5	4	·	·
CC(C)[C@@H]1Cc2[nH]c(=S)[nH]c(=O)c2[C@H](CCc2ccccc2)O1	·	·	0	·	·	·	·	·
O=C(O)c1cc(S(=O)(=O)Nc2ccc3cn[nH]c3c2)ccc1Cl	-3	8	6	3	7	2	·	·
O=C(CCCSc1nc2ccccc2[nH]1)N1CCN(c2ccccc2)CC1	4	12	-5	11	-7	7.0*	7.1*	2
Cc1ccc(C(=O)C(C)N2C(=O)NC(C)(c3ccccc3)C2=O)cc1 (configuration not stated)	6	19	4	15	0	7.1*	-1	1
